According to PubChem BioAssay AID1159580 (chemical genetic matrix, 2015):
About 2,000 (36%) of roughly 5,500 compounds were called active. About 18% were inconclusive and are not listed. No stated cut-off is given here; in the data, active means normalized growth mostly below about 0.91 (no sharp cut-off); inconclusive means no clear call, values can overlap the other calls; inactive means mostly above about 0.92. Some of the results follow.

Test: chemical genetic growth profiling, strain panel (AID 1159580);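 further: tested at 20 µM; growth read once vehicle control cultures reached saturation at 30 °C; 1 = growth at the plate median or of vehicle wells; lower values mean less growth of the strain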
Conditions: S. cerevisiae deletion strains, growth OD

Measured: normalized growth

O=c1oc2cc(O)ccc2s1
active: locus YCL029C, strain bik1, active compounds read low 0.899 | locus YDR101C, strain arx1, active compounds read low 0.899 | locus YDR318W, strain mcm21, active compounds read low 0.911
inactive: locus YAL013W, strain DEP1, active compounds read low 0.999 | locus YAL021C, strain ccr4, active compounds read low 1.06 | locus YAL026C, strain drs2, active compounds read low 1 | locus YAL030W, strain snc1, active compounds read low 0.995 | locus YBL061C, strain skt5, active compounds read low 1.01 | locus YBR009C, strain hhf1, active compounds read low 0.972 | locus YBR021W, strain FUR4, active compounds read low 1.03 | locus YBR023C, strain chs3, active compounds read low 1.01 | locus YBR171W, strain sec66, active compounds read low 1.02 | locus YBR229C, strain ROT2, active compounds read low 0.966 | locus YBR231C, strain swc5, active compounds read low 0.965 | locus YBR279W, strain paf1, active compounds read low 0.999 | locus YCL011C, strain gbp2, active compounds read low 0.988 | locus YCL016C, strain dcc1, active compounds read low 0.993 | locus YCL061C, strain MRC1, active compounds read low 0.997 | locus YCL069W, strain vba3, active compounds read low 1.01 | locus YCR088W, strain abp1, active compounds read low 1.01 | locus YDL005C, strain med2, active compounds read low 1.04 | locus YDL035C, strain GPR1, active compounds read low 0.945 | locus YDL040C, strain nat1, active compounds read low 1 | locus YDL074C, strain BRE1, active compounds read low 0.962 | locus YDL101C, strain DUN1, active compounds read low 0.967 | locus YDL134C, strain PPH21, active compounds read low 0.972 | locus YDL185W, strain tfp1, active compounds read low 0.955 | locus YDL192W, strain arf1, active compounds read low 0.954 | locus YDR001C, strain nth1, active compounds read low 1.01 | locus YDR069C, strain doa4, active compounds read low 0.998 | locus YDR137W, strain rgp1, active compounds read low 1.02 | locus YDR150W, strain NUM1, active compounds read low 0.993 | locus YDR159W, strain sac3, active compounds read low 0.941 | locus YDR162C, strain NBP2, active compounds read low 0.968 | locus YDR195W, strain ref2 1.12 | locus YDR297W, strain sur2, active compounds read low 1.01 | locus YDR334W, strain swr1, active compounds read low 1.01 | locus YDR335W, strain msn5, active compounds read low 0.99 | locus YDR388W, active compounds read low 0.947 | locus YDR392W, strain spt3, active compounds read low 0.953 | locus YDR502C, strain sam2, active compounds read low 0.934 | locus YEL003W, strain gim4, active compounds read low 0.999 | locus YEL037C, strain rad23, active compounds read low 0.998 | locus YEL061C, strain CIN8 (second series), active compounds read low 1.01 | locus YEL061C, strain CIN8, active compounds read low 0.98 | locus YER015W, strain faa2, active compounds read low 0.975 | locus YER016W, strain bim1, active compounds read low 0.989 | locus YER110C, active compounds read low 0.968 | locus YER111C, strain swi4, active compounds read low 0.996 | locus YER155C, strain BEM2 (second series), active compounds read low 0.988 | locus YER155C, strain BEM2, active compounds read low 0.973 | locus YER167W, strain BCK2, active compounds read low 0.965 | locus YFR010W, strain ubp6, active compounds read low 0.978 | locus YGL078C, strain dbp3, active compounds read low 0.96 | locus YGL086W, strain mad1, active compounds read low 0.932 | locus YGL167C, strain pmr1, active compounds read low 1.02 | locus YGL173C, strain kem1, active compounds read low 0.967 | locus YGL227W, strain vid30, active compounds read low 1 | locus YGL240W, strain doc1, active compounds read low 0.967 | locus YGL248W, strain PDE1, active compounds read low 0.985 | locus YGL253W, strain hxk2, active compounds read low 1 | locus YGR078C, strain PAC10, active compounds read low 0.969 | locus YGR135W, strain pre9, active compounds read low 0.898 | locus YGR229C, strain SMI1, active compounds read low 0.965 | locus YGR252W, strain gcn5, active compounds read low 0.956 | locus YHR013C, strain ard1, active compounds read low 1.1 | locus YHR027C, strain rpn1, active compounds read low 0.998 | locus YHR030C, strain SLT2, active compounds read low 0.983 | locus YHR079C, strain IRE1 (second series), active compounds read low 0.942 | locus YHR094C, strain hxt1, active compounds read low 0.966 | locus YHR129C, strain ARP1, active compounds read low 0.966 | locus YHR142W, strain chs7, active compounds read low 1.04 | locus YHR200W, strain rpn10, active compounds read low 0.927 | locus YIL066C, strain RNR3, active compounds read low 0.946 | locus YIL073C, strain SPO22, active compounds read low 0.996 | locus YIL125W, strain kgd1, active compounds read low 0.982 | locus YIR030C, strain dcg1, active compounds read low 0.962 | locus YJL092W, strain hpr5, active compounds read low 0.988 | locus YJL095W, strain BCK1 (second series), active compounds read low 1.02 | locus YJL095W, strain BCK1, active compounds read low 0.933 | locus YJL115W, strain asf1, active compounds read low 1.03 | locus YJL129C, strain trk1, active compounds read low 1.03 | locus YJL134W, strain LCB3, active compounds read low 0.976 | locus YJL154C, strain vps35, active compounds read low 1.02 | locus YJL164C, strain tpk1, active compounds read low 1.01 | locus YJL166W, strain qcr8, active compounds read low 0.99 | locus YJL168C, strain set2, active compounds read low 0.961 | locus YJL187C, strain SWE1 (second series), active compounds read low 0.952 | locus YJL187C, strain SWE1, active compounds read low 1
